RAD52 inh: blocks human RAD52 DNA annealing; P43351; recombinant RAD52 DNA annealing, FRET fluorescence; inhibition, % at 18.7 µM; 360,000 tested, 0.46% active;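 active = every replicate showing at least 50% inhibition; inconclusive = mean inhibition at least 50% but not in every replicate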
MLL AF4-AF9 inh: inhibitors of human MLL-AF4/AF9 interaction | 350,000 tested, 0.47% active | inhibition, % at 10 µM | AlphaScreen, biotin-AF4 peptide binding to FLAG-AF9 | P42568;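 active = every replicate reaching a set inhibition limit, whatever the replicate mean, cut at about 25% in these data; inconclusive = mean inhibition reaches that limit but some replicates miss it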
Target sequence (P42568 whole entry, looked up): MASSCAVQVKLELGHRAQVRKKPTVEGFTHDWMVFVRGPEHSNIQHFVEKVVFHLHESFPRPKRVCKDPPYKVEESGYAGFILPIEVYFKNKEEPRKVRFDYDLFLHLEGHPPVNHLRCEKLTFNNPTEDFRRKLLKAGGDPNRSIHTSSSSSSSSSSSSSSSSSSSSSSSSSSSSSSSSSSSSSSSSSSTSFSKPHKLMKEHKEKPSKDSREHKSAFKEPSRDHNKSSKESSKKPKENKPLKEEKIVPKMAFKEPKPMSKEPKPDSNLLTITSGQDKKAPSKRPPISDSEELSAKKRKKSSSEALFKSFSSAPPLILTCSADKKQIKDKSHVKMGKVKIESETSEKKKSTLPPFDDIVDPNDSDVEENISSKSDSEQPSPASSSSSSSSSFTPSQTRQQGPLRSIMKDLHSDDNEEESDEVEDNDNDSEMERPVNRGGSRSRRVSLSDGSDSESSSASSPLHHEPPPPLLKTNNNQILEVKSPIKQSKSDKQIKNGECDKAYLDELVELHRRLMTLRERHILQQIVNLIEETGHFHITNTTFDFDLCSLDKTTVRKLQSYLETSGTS
NSD2 HMT inh: blocks human histone methyltransferase NSD2 | 310,000 tested, 0.54% active | NSD2 peptide methylation, AlphaScreen, 120 min | AID 743445 | inhibition, % at 12.5 µM; in the data active = inhibition above about 50%
Ecoli rRNA inh: selective bacterial rRNA inhibition in E. coli. 350,000 tested, 1.6% active. E. coli WT GFP vs humanized-ribosome RFP mutants, fluorescence, 24 h; hits give low values; DMSO median 0, no signal -100. GFP signal change (wild-type ribosome), % (concentration not given with the values);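 active = significant combined selectivity score with lowered wild-type GFP, culture density cut under 30%, mutant RFP and density less affected; inactive = any of these conditions unmet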
Casp6 inh: blocks human caspase-6 cleavage activity; P55212; purified caspase-6, Z-VEID-R110 cleavage fluorescence; inhibition, % at 12.5 µM; 350,000 tested, 0.53% active; AID 686996;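 active = mean inhibition across replicates at least about 35%, with every replicate also reaching that limit, limit read from the data; inconclusive = only one of the two criteria met; inactive = neither criterion met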
Of the large screens only hits and unclear results are named; the others gave an inactive call. An excerpt weighted towards active compounds, which were near 2.5% of everything screened.

CCOC(=O)c1ccc2c(c1)nc(SCC(=O)c1cc3ccccc3o1)n2CC	none (no result: RAD52 inh, MLL AF4-AF9 inh, Ecoli rRNA inh, Casp6 inh)
Cc1cc(NS(=O)(=O)c2ccc(C(C)C)cc2)no1	none
CCS(=O)(=O)C1=NN2C(=N)/C(=C\c3ccc(SCc4ccco4)o3)C(=O)N=C2S1	NSD2 HMT inh 95 (no result: RAD52 inh, MLL AF4-AF9 inh, Ecoli rRNA inh, Casp6 inh)
COc1ccc(S(=O)(=O)CCC(=O)N2c3ccccc3CC2C)cc1 (centres undefined)	none (no result: RAD52 inh, MLL AF4-AF9 inh, Ecoli rRNA inh, Casp6 inh)
CN(C)CC(=O)N[C@H]1CC[C@H](CCn2cc(CN(C)C)nn2)O[C@H]1CO	RAD52 inh 73.3 (no result: NSD2 HMT inh)
COc1ccccc1NC(=O)c1ccccc1S(=O)(=O)c1ccc([N+](=O)[O-])cc1	Casp6 inh 40
O=C(C[C@@H]1CC[C@H](NC(=O)c2cccnc2)[C@H](CO)O1)NCc1ccncn1	none (no result: NSD2 HMT inh)
CCN1CCN(C(=O)C(C)Nc2ccc(OC)cc2OC)CC1 (centres undefined)	MLL AF4-AF9 inh 25.6
CO[C@H]1CN(C)C(=O)c2cc(NC(=O)c3ccc(F)cc3)ccc2OC[C@@H](C)N(C(=O)c2ccc(F)cc2)C[C@@H]1C	none (no result: NSD2 HMT inh)
CCOc1ccccc1/C=C(\C(=O)O)c1ccc(S(=O)(=O)N2CCCCC2)s1	Casp6 inh 35.8 (no result: Ecoli rRNA inh)
Cc1noc(C)c1NC(=O)Nc1cccc2c1O[C@@H](CN(C)S(=O)(=O)c1cccs1)[C@@H](C)CN([C@H](C)CO)C2=O	none (no result: NSD2 HMT inh)
O=C(Nc1cc(F)ccc1F)N[C@@H]1CC[C@@H](CCn2cc(C3CCCC3)nn2)O[C@H]1CO	none (no result: NSD2 HMT inh)
COCOc1cc(O)c2c(=O)c(OCOC)c(-c3ccc(OCOC)c(OCOC)c3)oc2c1	Casp6 inh 51 (no result: NSD2 HMT inh, Ecoli rRNA inh)
COc1cc(NC(=O)CSCc2ccc(Cl)cc2Cl)c(C(=O)O)cc1OC	Ecoli rRNA inh -20
CO[C@@H]1CN(C)C(=O)c2ccc(NC(=O)C3CC3)cc2OC[C@H](C)N(C)C[C@H]1C	none (no result: NSD2 HMT inh)
CC1(C)CC(=O)C2=C(C1)NC(=O)CC2	Casp6 inh 38
O=C(c1ccc2c(c1)OCO2)N1CC2(C1)[C@H](c1ccccc1)[C@@H](CO)N2C(=O)C1CCC1	none (no result: NSD2 HMT inh)
Cc1nc(SCC(=O)N(C)C2CCCCC2)[nH]c(=O)c1Cc1ccccc1	Ecoli rRNA inh -26 (no result: MLL AF4-AF9 inh)
O=C(C[C@H]1C[C@H]2c3cc(NS(=O)(=O)c4ccc(F)cc4)ccc3O[C@H]2[C@@H](CO)O1)NCc1ccc(Oc2ccccc2)cc1	none (no result: NSD2 HMT inh)
CCOC(=O)c1cnc2c(c(C)nn2C)c1Oc1ccccc1F	Ecoli rRNA inh -31.9
CN(Cc1c(C(=O)N/N=C/c2ccccc2)nnn1-c1nonc1N)c1ccccc1	Ecoli rRNA inh -27
O=C(O)c1cc(/C=C/c2ccc(N3CCOCC3)c([N+](=O)[O-])c2)nc2ccccc12	none
Cc1cccc(OCCC(=O)NNC(=O)Cn2nc(C)cc2C)c1	none
C[C@H](CO)N1C[C@H](C)[C@@H](CN(C)C(=O)Nc2ccc(F)cc2)Oc2ccc(NS(=O)(=O)c3cn(C)cn3)cc2C1=O	none (no result: RAD52 inh, MLL AF4-AF9 inh, NSD2 HMT inh, Casp6 inh)
CN(C)CC#Cc1ccc([C@H]2[C@H]3CN(C(=O)c4cccnc4)CC(=O)N3[C@H]2CO)cc1	MLL AF4-AF9 inh 34.6 (no result: NSD2 HMT inh)
O=[N+]([O-])c1ccc(N2CCC(O)CC2)nc1	none
CC(NC(=O)CN1c2cccc3cccc(c23)S1(=O)=O)c1ccc(S(N)(=O)=O)cc1 (centres undefined)	Casp6 inh 56
O=C(N/N=C/c1cccc(O)c1)c1ccccc1O	Casp6 inh 49
CC(C)C#Cc1ccc([C@H]2[C@H]3CN(C(=O)c4ccccn4)CC(=O)N3[C@H]2CO)cc1	none (no result: NSD2 HMT inh)
C[C@@H]1CN([C@@H](C)CO)C(=O)c2cc(NC(=O)Nc3ccc(F)cc3)ccc2O[C@H]1CN(C)Cc1ccc(-c2ccccc2)cc1	none (no result: NSD2 HMT inh)
COc1ccc(-n2c(-c3ccccc3)c[n+]3c2CCC3)cc1	none
CCCCNC(=S)N1CCN(CC)CC1	Casp6 inh 44.6
CN(C)CCCNc1nc(-c2ccc(Cl)cc2)nc2ccccc12	RAD52 inh 50.1
CC1CCCN(C2=C(NS(=O)(=O)c3ccc(Br)cc3)C(=O)c3ccccc3C2=O)C1 (centres undefined)	none
COc1ccc(C(=O)NC(=S)NNC(=O)c2ccccc2O)cc1	none (no result: NSD2 HMT inh)
O=C(C1CCC1)N1CC(=O)N2[C@@H](CO)[C@@H](c3ccc(C#CCc4ccccc4)cc3)[C@@H]2C1	none (no result: NSD2 HMT inh)
COc1ccccc1N1CCN(/N=C/C=C/c2ccccc2[N+](=O)[O-])CC1	MLL AF4-AF9 inh 48.3, Ecoli rRNA inh -16.8
CCCNC(=O)c1ccc2c(=O)c(O)c(-c3ccc(C)cc3)[nH]c2c1	none (no result: NSD2 HMT inh)
COc1ccc2c3c(n(C)c2c1)[C@@H](CO)N(CC1CCOCC1)CC31CCN(C(=O)Nc2ccccc2)CC1	none (no result: RAD52 inh, NSD2 HMT inh, Casp6 inh)
Cc1ccc(NC(=O)CCl)cc1S(=O)(=O)N1CCCCCC1	Ecoli rRNA inh -16
C/C=C/c1ccc2c(c1)O[C@H](CN(C)Cc1cccnc1)[C@@H](C)CN([C@H](C)CO)S2(=O)=O	none (no result: NSD2 HMT inh)
Cc1cccc(NC(=S)N/N=C/c2cccc(O)c2)c1C	Ecoli rRNA inh -24
O=C1c2cccc3c([N+](=O)[O-])ccc(c23)C(=O)N1CCc1ccccn1	none
N#Cc1ccccc1NC(=O)COC(=O)C1CCN(C(=O)c2ccc(Cl)cc2)CC1	none
O=S(=O)(c1ccc(Cl)c(NC(=S)Nc2ccccc2N2CCOCC2)c1)N1CCOCC1	none (no result: Casp6 inh)
COC(=O)c1cc(C)sc1NC(=O)C1CC(=O)NN1Cc1ccccc1 (centres undefined)	Ecoli rRNA inh -32
O=C(Cc1csc(-c2ccccc2)n1)Nc1ccc(C(F)(F)F)cc1	none (no result: RAD52 inh, MLL AF4-AF9 inh, Ecoli rRNA inh, Casp6 inh)
O=C(O)c1cccc(-n2cccc2/C=C2\SC(=O)N(Cc3ccccc3F)C2=O)c1	Casp6 inh 86
O=C(NC[C@H]1CC[C@@H]2[C@@H](CN2C(=O)Cc2ccncc2)O1)C1CCOCC1	none (no result: NSD2 HMT inh, Ecoli rRNA inh)
COc1ccccc1/C=C1\SC(=S)N(CCC(=O)Nc2cccc(O)c2)C1=O	Ecoli rRNA inh -31
C/C(=N\NC(=O)c1cc(O)cc(O)c1)c1ccc(NC(=O)Cc2ccccc2)cc1	Casp6 inh 71 (no result: NSD2 HMT inh)
CC(=O)Nc1ccc(/C(N=Nc2ccccc2)=N/N=C(N)N)cc1	MLL AF4-AF9 inh inconclusive, Ecoli rRNA inh -20
O=C(O)C1=C(C(=O)O)C2C=CC1C2	Casp6 inh 52.5
O=C(C(=NNc1ccccc1)c1ccccc1)c1ccccc1	none
COc1ccccc1/C=C1\SC(=S)N(C(C(=O)O)c2ccccc2)C1=O (centres undefined)	Ecoli rRNA inh -37

Screens deposited in PubChem BioAssay by Broad Institute.
